Experimental data reported in the supplement of paper PMC13380429.
Values without a mark were called inactive.

Tested on: Vero E6 infected with SARS-CoV-2
Assay: inhibition of SARS-CoV-2 cytopathic effect; higher = more antiviral protection, active = above 15
Details: 48 h

SMILES | inhibition of SARS-CoV-2 cytopathic effect (1 nM) | inhibition of SARS-CoV-2 cytopathic effect (8.33 nM) | inhibition of SARS-CoV-2 cytopathic effect (100 nM) | inhibition of SARS-CoV-2 cytopathic effect (833.33 nM) | inhibition of SARS-CoV-2 cytopathic effect (10000 nM)
CCCCCCNC(=O)Nc1ccc(S(=O)(=O)Nc2ccc(CCNC[C@H](O)COc3ccc(O)cc3)cc2)cc1 | 0.66% | 0.75% | 0.54% | 2.18% | 1.5%
CN(C)C(=O)n1nnnc1Cc1ccc(-c2ccccc2)cc1 | -1.07% | 2.48% | 0.66% | 2.07% | 1.15%
CCC(CC)[C@H](NC(C)=O)[C@@H]1[C@H](O)[C@@H](C(=O)O)C[C@H]1NC(=N)N [peramivir] | -2.46% | -0.07% | 0.34% | 0.01% | -0.82%
Cn1cc(C(F)(F)F)nc1-c1ccc(OCC(O)CNCCOc2ccc(O)c(C(N)=O)c2)cc1 (stereo not given) | -0.25% | -0.6% | 0.3% | -1.37% | 1.34%
COc1ccc(OC)c(CN(C(C)=O)c2cc(F)ccc2Oc2ccccc2)c1 | 1.17% | -0.16% | 4.26% | 3.55% | 2.47%
COc1c(OCCCN2CCOCC2)ccc2c1N=C(NC(=O)c1cnc(N)nc1)N1CCN=C21 [copanlisib] | -2.48% | -1.99% | -3.58% | -5.18% | -12.2%
COc1ccc2c(c1)c(CC(=O)N1CCOCC1)c(C)n2C(=O)c1ccc(Cl)cc1 | 0.39% | -0.48% | 1.8% | -0.58% | -0.85%
CN(C)C(=O)CCSC(SCCC(=O)O)c1cccc(/C=C/c2ccc3ccc(Cl)cc3n2)c1 (stereo not given) | -1.06% | -1.39% | 3.57% | 1.55% | 5.11%
N=C(N)c1ccc(N2CCN(C3CCN(CC(=O)O)CC3)CC2)cc1 | -1.25% | 0.6% | 0.06% | -0.33% | 1.5%
CC(=O)Nc1ccc(C(=O)O)cc1 [acedoben] | -1.13% | 3.16% | 1.58% | 0.73% | 3.31%
COc1ccc(Cl)c(Nc2nc3ccccc3nc2NS(=O)(=O)c2cccc(NC(=O)C(C)(C)N)c2)c1 [pilaralisib] | 0.3% | 0.48% | 1.1% | 0.71% | -1.82%
O=C1NCCN1CCN1CCC(c2cn(-c3ccc(F)cc3)c3ccc(Cl)cc23)CC1 [sertindole] | -2.53% | -4.63% | -2.36% | -5.98% | -11.3%
N#Cc1ccc(C(c2ccc(C#N)cc2)n2cncn2)cc1 [letrozole] | -1.89% | 4.26% | 0.11% | -2.14% | -1.61%
Cc1ccc2c(c1)[C@]13CCCC[C@@H]1[C@H](C2)N(C)CC3 [dimemorfan] | 0% | 0.39% | 0.04% | 1.02% | 0.98%
COc1cc(C[C@@H]2NCCc3cc(O)c(O)cc32)cc(OC)c1OC [trimethoquinol] | 0.9% | 0.73% | 1.88% | 0.62% | -5.45%
OCc1cncc(F)c1 [5-fluoro-3-pyridyl-methanol] | -1.88% | 0.14% | -10.8% | -0.19% | -2.94%
CCCCCCCN(CC)CCC[C@@H](O)c1ccc(NS(C)(=O)=O)cc1 (racemic) [ibutilide] | -3.47% | -2.14% | -2.19% | 0.97% | -2.22%
Cc1cn([C@@H]2C[C@@H](O)[C@H](CO)O2)c(=O)[nH]c1=O [telbivudine] | 1% | -1.65% | -1.15% | -0.26% | 2.12%
OCc1ccccc1O [salicyl-alcohol] | -0.86% | -1.41% | 0.06% | 4.76% | 0.29%
CCOc1cc(C(=O)N2CCC(N3CCN(C)CC3)CC2)ccc1Nc1ncc2c(n1)N(C1CCCC1)c1ccccc1C(=O)N2C | 0.46% | 1.68% | -0.44% | -1.7% | -0.04%
CCCN1CCCC[C@H]1C(=O)Nc1c(C)cccc1C [ropivacaine] | 1.32% | 1.42% | 2.5% | 3.09% | -1.63%
CCOC(=O)[C@H](C)C[C@@H](Cc1ccc(-c2ccccc2)cc1)NC(=O)CCC(=O)O [sacubitril] | -3.45% | -0.1% | -1.3% | -3.34% | 2.18%

SMILES | inhibition of SARS-CoV-2 cytopathic effect (1 nM) | inhibition of SARS-CoV-2 cytopathic effect (8.33 nM) | inhibition of SARS-CoV-2 cytopathic effect (100 nM) | inhibition of SARS-CoV-2 cytopathic effect (833.33 nM) | inhibition of SARS-CoV-2 cytopathic effect (10000 nM)
Cc1c(C(=O)Nc2ccc(N3C[C@@H](C)O[C@@H](C)C3)nc2)cccc1-c1ccc(OC(F)(F)F)cc1 [sonidegib] | 1.64% | -0.28% | -1.14% | -2.32% | -7.02%
COc1cc2c(cc1OC)-c1cc3ccc(OC)c(OC)c3c[n+]1CC2 [palmatine-chloride] | -2.25% | 0.72% | -0.15% | -2.8% | 2.04%
CC(CNC1CCCCC1)OC(=O)c1ccccc1 (stereo not given) [hexylcaine] | 2.92% | -0.38% | -0.1% | -11% | -2.93%
CCCn1c(=O)c2nc(-c3ccccc3)[nH]c2n(CCC)c1=O [1,3-dipropyl-8-phenylxanthine] | -3.41% | -2.62% | -2.96% | -3.56% | -1.61%
N#Cc1ccc(N2CCN(C(=O)COc3ccc4[nH]cc(CCN)c4c3)CC2)cc1 [donitriptan] | -0.48% | -0.51% | 0.51% | -0.87% | 1.77%
CCC(=O)NC1CCc2cccc(OC)c2C1 (stereo not given) | 0.92% | 1.4% | 2.16% | 7.57% | 4.57%
O=S(=O)(N[C@H](CO)C(C(F)(F)F)C(F)(F)F)c1ccc(Cl)s1 [begacestat] | -4.03% | -5.1% | -1.3% | -4.51% | -7.85%
CCCOc1ccc(Br)cc1-c1cc(-c2ccc(Cl)cc2)[nH]c1-c1ccncc1 | -1.64% | 0.84% | 0.25% | -0.83% | -5.61%
Nc1nc(Cl)nc2c1ncn2[C@@H]1O[C@H](CO)[C@@H](O)[C@H]1O [2-chloroadenosine] | 1.66% | 0.54% | -0.34% | -0.32% | -2.2%
c1ccc(CNCc2ccc(CN3CCCNCCNCCCNCC3)cc2)nc1 | 0.27% | 1.15% | 3.41% | 1.72% | 2.99%
Oc1ccc(-c2nc3cc(O)cc(Br)c3o2)cc1 | 0.68% | 1.49% | 2.09% | 4.89% | 2.95%
NC(=O)c1cn(Cc2c(F)cccc2F)nn1 [rufinamide] | 2.25% | 1% | 2.89% | 1.75% | 3.51%
O=C1NC(=O)C(c2cnc3ccccn23)=C1c1cn2c3c(cc(F)cc13)CN(C(=O)N1CCCCC1)CC2 | 0.79% | 7.15% | 14.4% | 16% (active) | 14.8%
Cc1cccc(C)c1NC(=O)CN1CCCC1=O [nefiracetam] | -0.7% | 0.26% | -2.77% | 1.22% | -6.8%
Nc1nonc1/C(=N/O)Nc1ccc(F)c(Cl)c1 | 5.29% | 3.44% | 2.09% | 0.57% | -2.02%
NCCc1c[nH]c2ccc(O)cc12 [serotonin] | -0.73% | -0.57% | 2.41% | 2.28% | 0.37%
CCCCC1(COC(=O)CCC(=O)O)C(=O)N(c2ccccc2)N(c2ccccc2)C1=O [suxibuzone] | -0.21% | -4.18% | -2.21% | -3.64% | 0.42%
OCC(Br)(Br)Br [tribromoethanol] | 3.45% | 0.33% | 2.81% | 4.01% | 1.49%
C=CC(=O)Nc1cc(Nc2nccc(-c3c[nH]c4ccccc34)n2)c(OC)cc1N(C)CCN(C)C | -3.07% | -6.83% | -10.5% | -13.9% | -12.3%
Cc1nc2cnc3ccc(C#Cc4cccnc4)cc3c2n1-c1ccc(C(C)(C)C#N)cc1 | -1.65% | 8.23% | -1.48% | -1.07% | -1.26%
CC[C@]1(O)C[C@@H]2CN(CCc3c([nH]c4ccccc34)[C@@](C(=O)OC)(c3cc4c(cc3OC)N(C)[C@H]3[C@@](O)(C(N)=O)[C@H](O)[C@]5(CC)C=CCN6CC[C@]43[C@@H]65)C2)C1 [vindesine] | 0.4% | 0.16% | -1.63% | 0.62% | -2.18%
